These results are taken from PubChem BioAssay (EPA / NIEHS).

Molecules are shown by their SMILES. Calls of active or inactive are those of the source. Rule for the calls: active = hit-call score of the fitted dose curve at least 0.9, where 1 is the maximum; inactive = score below 0.9.

The test is described as follows: ATG_M_32_CIS: Attagene CIS-FACTORIAL HepG2 Assay for M32 Transcription Factor (Internal Marker) (AID 2282949).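 Note: background control marker of the multiplexed CIS panel rather than a real target.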 The following applies: HepG2 Attagene cis-factorial M32 reporter, mRNA; actives raise or lower the signal. As to the method: ATG_CIS is a cell-based, multiplexed-readout assay that uses HepG2, a human liver cell line, with measurements taken at 24 hours after chemical dosing in a 24-well plate.ATG_M_32_CIS is one of 52 assay component(s) measured or calculated from the ATG_CIS assay. It is designed to make measurements of mRNA induction, a form of inducible reporter, as detected with fluorescence intensity signals by Reverse transcription polymerase chain reaction (RT-PCR) and Capillary electrophoresis technology.Data from the assay component ATG_M_32_CIS was analyzed into 1 assay endpoint. This assay endpoint, ATG_M_32_CIS, was analyzed with bidirectional fitting relative to DMSO as the negative control and baseline of activity. Using a type of inducible reporter, measures of mRNA for gain or loss-of-signal activity can be used to understand the background control at the transcription factor-level as they relate to the gene . Furthermore, this assay endpoint can be referred to as a secondary readout, because this assay has produced multiple assay endpoints where this one serves a background control function. To generalize the intended target to other relatable targets, this assay endpoint is annotated to the background measurement intended target family, where the subfamily is internal marker.
Human liver HepG2 cells are transiently transfected with multiple reporter transcription units (MRTUs) in 6-well plates using FuGene 6 reagent (Roche; 3 ml FuGene/1 mg DNA). The MRTU constructs are regulated by a cis-regulating element (promoter). […] A major difference between the CIS and TRANS system is that in CIS activities of endogenous TFs are measured, whereas the TRANS assay evaluates changes in activities of exogenous, chimeric NR-Gal4 proteins. […] At the end of 24 hour incubation, total RNA was isolated using TriZol reagent (Invitrogen). The isolated RNA is then reverse-transcribed using oligo(dT) primer and Mo-MLV reverse transcriptase (Invitrogen) with DNAse I (Ambion) treatment for 30 min. The one-tenth of the produced cDNA was amplified by PCR using Taq DNA polymerase (Invitrogen) and two reporter sequence-specific primers. The PCR products were fluorescently labeled by primer extension with 6-arboxyfluorescein (6-FAM) 5'-labeled reporter sequence-specific primer (2 min at 95 C, 20 s at 68 C and 10 min at 72 C) and these products were digested with 5U of HpaI (New England Biolabs) for 2h at 37 C. The fragments were purified using Qiaquick PCR columns (Qiagen), analyzed on an ABI 3130xL genetic analyzer (Applied Biosystems) with peak positions identified by using a set of X-rhodamine (ROX)-labeled MapMarker1000 molecular weight standards (BioVentures). The raw capillary electrophoresis data was processed using Attagraph software (Attagene).
`CCCCC(CC)COC(=O)/C=C/c1ccc(OC)cc1` (stereo not given): the compound was classed as inactive.
The entry for `Nc1cccc(N)n1` is “inactive”.
With `C=Cc1ccc(OC(C)=O)cc1` the entry was “inactive”.
With `CC1=CCC2CC1C2(C)C` (stereo not given), the result was inactive.
With `C=CC(C)(CCC=C(C)C)OC(=O)C=Cc1ccccc1` (stereo not given) the entry was “inactive”; with `CC1CC(=O)CC(C)(C)C1` (stereo not given), “inactive”; with `Cc1c[nH]c(=O)[nH]c1=O`, “inactive”.
As for `CCN1CN(CC)CN(CC)C1`, the outcome was inactive.
On to `CC(=O)CC(=O)Nc1ccccc1C`, for which the compound was classed as inactive.
With `CC(c1cc(C(C)(C)C)cc(C(C)(C)C)c1O)c1cc(C(C)(C)C)cc(C(C)(C)C)c1O` the entry was “inactive”.
The entry for `CCCCOCCOCCOC(C)=O` is “inactive”; for `O=C1CCCCC1C1CCCCC1` (stereo not given) it is “inactive”.
`CCC(C)C(=O)OCCc1ccccc1` (stereo not given): the result was inactive.
Take `CC(C)C(=O)OCCc1ccccc1`: the compound was called inactive.
Consider `CCCCNC(=S)NCCCC`, for which the result was inactive.
Turning to `CCN1CCCC1=O`, the result was inactive.
With `CC(=O)OCc1ccccc1` the entry was “inactive”.
The entry for `O=C(Cl)c1ccc(C(=O)Cl)cc1` is “inactive”.
In the case of `CCOC(=O)C1=NN(c2ccc(Cl)cc2Cl)C(C)(C(=O)OCC)C1` (stereo not given), the call was inactive.
For the compound `O=C(O)CCC(=O)O`, the compound was classed as inactive.
As to `CC(C)(O)Cc1ccccc1`, the result was inactive.
Take `CC(=O)c1ccccc1O`: the compound was classed as inactive.
With `CC=CC(=O)OCC(C)C` the entry was “inactive”; with `Cc1c(Cl)cccc1Cl`, “inactive”; with `C=CC(C)(O)CC/C=C(\C)CC` (stereo not given), “inactive”.
Consider `CN1CCN(C)CC1`, for which the result was inactive.
With `CC(CC=O)CC(C)(C)C` (stereo not given), the compound was called inactive.
With `CC1=CP(=O)(c2ccccc2)CC1` (stereo not given) the entry was “inactive”.
With `N#Cc1ccc(C2CCCc3cncn32)cc1` (stereo not given) the entry was “inactive”.
The entry for `O=C1CCCCCCCCCCC1` is “inactive”; for `C=CC(=O)OCCCCCCOC(=O)C=C` it is “inactive”; for `CC12CCC(CC1)C(C)(C)O2` it is “inactive”.
`c1ccc(-c2nc3ccccc3[nH]2)cc1`: the result was inactive.
With `C1CNCCN1` the entry was “inactive”; with `Cc1noc(NS(=O)(=O)c2ccc(N)cc2)c1C`, “inactive”.
With `NNS(=O)(=O)c1ccc(Oc2ccc(S(=O)(=O)NN)cc2)cc1` the entry was “inactive”; with `CCc1cccc(C)c1N(C(=O)CS(=O)(=O)O)C(C)COC` (stereo not given), “inactive”.
In the case of `Cc1cc(C)c(C=O)c(C)c1`, the outcome was inactive.
For `CCOC(=O)[C@H](O)[C@@H](O)C(=O)OCC`, the result was inactive.
The entry for `CC(=O)OCCc1ccccc1` is “inactive”.
